{"source": "PubChem BioAssay AID2514", "about": "(National Center for Advancing Translational Sciences (NCATS), 2010)", "note": "“And” between values parts separate entries of the source, which are not always exact repeats. Equal entries are not always repeated. Records with an inconclusive call do not appear. The source made the active and inactive calls. The call rests on the fitted dose curve; in most records, active means well fitted activation curve with a large enough effect; inconclusive means small, poorly fitted or top-dose-only effect; inactive means no such curve, though single readings can be large or run the other way."}
{"assay": "Confirmation Concentration-Response Assay for Enhancers of SMN2 Splice Variant Expression for Probe SAR", "conditions": "HEK293 SMN2 exon7 splicing luciferase reporter, luminescence; series mostly up to 46.1 µM", "from_the_text": "NIH Chemical Genomics Center [NCGC] NIH Molecular Libraries Probe Production centers Network [MLPCN] MLPCN Grant: R03 MH084179-01 Assay Submitter (PI): Elliot Androphy NCGC Assay Overview: Spinal muscular atrophy (SMA) is caused by insufficient levels of the survival motor neuron protein SMN. The SMN locus on chromosome 5q13 contains two inverted copies of SMN called SMN1 and SMN2 which are 99% identical at the amino acid level. SMN1 is a fully functional protein and SMN2 skips exon 7 90% of the time. Skipping of exon 7 produces non-functional protein product. 10% of the SMN2 protein includes exon 7 and is fully functional. In the SMA disease state, mutations in the SMN1 locus are the cause of the disease state. Because only 10% of SMN2 is of the fully functional form, it is not sufficient to overcome the deficiency produced by the loss of the SMN1 product. A therapy that either increase the amount of SMN2 product made or to increase the inclusion of exon 7 has been proposed for the treatment of SMA. We have designed an assay to identify small molecules that can increase the amount of functional SMN2 product by appending a luciferase reporter gene after the native SMN2 gene, such that inclusion of exon 7 in the expressed product places the luciferase sequence in frame, thus generating functional luciferase enzyme.\nNCGC Assay Protocol Summary: This screen utilizes a luciferase reporter gene assay, combining the promoter with the major portion of the native SMN2 cDNA (exons 1 -7, intron 8 , exon 8 fused to luciferase) stably expressed in HEK293 cells. Compounds that increase luciferase signal presumably enhance expression of the functional SMN2 splice variant. Passaging media contained DMEM w/ glutamax (+phenol red) 10% FCS, 1x pen/strep, 200 ug/ml hygro, 1x sodium pyruvate. Assay media contained DMEM w/ glutamax (-phenol red) 10% FCS, 1x pen strep, 1x pyruvate Sequence, Parameter, Value, Description (1) Cells, 5 uL, 2000 cells/well, 1536 TC treated White solid bottom plate (2) Time, 10-12 hours, 37C 5% CO2 (3) Compound, 23 nl, MLSMR Library (4) Control Compound, 23 nL, Sodium butyrate st 4.5mM (final) conc (5) Time, 30-36 hours, 37C 5% CO2 (6) Reagent, 3 ul, One Glo (TM) from Promega (7) Time, 5-15 minutes, Room temp (8) Detector, Viewlux: luminescent read, 60 second integration, high speed 2x binning Keywords: Spinal muscular atrophy, SMA, SMN2, high throughput screening, MLSMR, MLPCN, NIH Roadmap, qHTS and NCGC"}
{"compound": "NC(=O)C1CCN(c2nc(-c3ccc4c(c3)OCCO4)cs2)CC1", "Potency": "0.688 µM (active)"}
{"compound": "CN(C)c1cccc(-c2csc(N3CCC(C(N)=O)CC3)n2)c1", "Potency": "0.688 µM (active)"}
{"compound": "COc1ccc(-c2csc(N3CCC(C(N)=O)CC3)n2)cc1", "Potency": "4.34 µM (active)"}
{"compound": "CN(C)c1ccccc1-c1csc(N2CCC(C(N)=O)CC2)n1", "Potency": "inactive"}
{"compound": "NC(=O)C1CCN(c2nc(-c3ccccc3F)cs2)CC1", "Potency": "1.37 µM (active)"}
{"compound": "CS(=O)(=O)c1cccc(-c2csc(N3CCC(C(N)=O)CC3)n2)c1", "Potency": "inactive"}
{"compound": "NC(=O)C1CCN(c2nc(-c3ccc4ccccc4c3)cs2)CC1", "Potency": "4.87 µM (active)"}
{"compound": "NC(=O)C1CCN(c2nc(-c3ccccc3Br)cs2)CC1", "Potency": "inactive"}
{"compound": "NC(=O)C1CCN(c2nc(-c3cccs3)cs2)CC1", "Potency": "7.72 µM (active)"}
{"compound": "NC(=O)C1CCN(c2nc(-c3ccccc3-c3ccccc3)cs2)CC1", "Potency": "inactive"}
{"compound": "NC(=O)C1CCN(c2nc(-c3cc4ccccc4o3)cs2)CC1", "Potency": "8.67 µM (active)"}
{"compound": "Cn1ccc2cc(-c3csc(N4CCC(C(N)=O)CC4)n3)ccc21", "Potency": "4.34 µM (active)"}
{"compound": "NC(=O)C1CCN(c2nc(-c3ccccc3C(F)(F)F)cs2)CC1", "Potency": "inactive"}
{"compound": "Cc1ccc(-c2csc(N3CCC(C(N)=O)CC3)n2)cc1", "Potency": "0.772 µM (active)"}
{"compound": "NC(=O)C1CCN(c2nc(-c3ccc4occc(=O)c4c3)cs2)CC1", "Potency": "7.72 µM (active)"}
{"compound": "NC(=O)C1CCN(c2nc(-c3cccnc3)cs2)CC1", "Potency": "inactive"}
{"compound": "NC(=O)C1CCN(c2nc(-c3ccc(F)cc3)cs2)CC1", "Potency": "3.45 µM (active)"}
{"compound": "NC(=O)C1CCN(c2nc(-c3ccc(Br)cc3)cs2)CC1", "Potency": "708 nM (active) and 772 nM (active)"}
{"compound": "CC(=O)c1ccc(-c2csc(N3CCC(C(N)=O)CC3)n2)cc1", "Potency": "7.72 µM (active)"}
{"compound": "CC(=O)c1cccc(-c2csc(N3CCC(C(N)=O)CC3)n2)c1", "Potency": "3.87 µM (active)"}
{"compound": "NC(=O)C1CCN(c2nc(-c3cccc(N)c3)cs2)CC1", "Potency": "inactive"}
{"compound": "Cc1noc(C)c1-c1csc(N2CCC(C(N)=O)CC2)n1", "Potency": "inactive"}
{"compound": "CS(=O)(=O)c1ccccc1-c1csc(N2CCC(C(N)=O)CC2)n1", "Potency": "inactive"}
